Here are results for eight compounds from PubChem BioAssay (NCI).

This is part of a sample that, as a whole, favours compounds with a hit. Of some 83,000 tested, about 20% had one in any assay.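 Growth was measured after 48 h exposure to one concentration of compound in 96-well plates. Values under 10 count as active.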 Unmarked numbers belong to inactive results. Calls of active or inactive are those of the source.

Test systems include NCI-H23 lung; NCI-H226 lung; NCI-H322M lung; HOP-62 NSCLC; NCI-H460 lung; HOP-92 NSCLC; NCI-H522 lung; A549/ATCC NSCLC; 786-0 renal; COLO 205 colon; DU-145 prostate; K-562 leukemia; MALME-3M melanoma; MDA-MB-231 breast; RXF 393 renal; SF-268 CNS; SF-295 CNS; SF-539 CNS; UACC-257 melanoma; M14 melanoma.
Holding throughout (experiment): NCI-60 one-dose screen, 48 h (100 = growth as untreated, 0 = no growth, -100 = all killed)
Common to all, as to settings: 10 µM unless noted

For `Cn1cc(-c2cnn3c(N)c(Br)c([C@@H]4CCCNC4)nc23)cn1`, the growth was 39.6% in the assay on NCI-H23 lung; 60% in the assay on NCI-H226 lung; 48.2% in the assay on NCI-H322M lung; 28.8% in the assay with HOP-62 NSCLC; 35% in the assay on NCI-H460 lung; 54.6% in the assay with HOP-92 NSCLC. The growth in the assay with NCI-H522 lung was 28.4%; in the assay with A549/ATCC NSCLC it was 41.5%; in the assay on 786-0 renal, 37%; in the assay with COLO 205 colon it was 14.3%; in the assay with DU-145 prostate, 37.1%; with K-562 leukemia, 17.9%. For the same compound, the growth with MALME-3M melanoma was 50.4%; with MDA-MB-231 breast, 35.3%; with RXF 393 renal, -2.46% (active); in the assay on SF-268 CNS it was 60.1%; with SF-295 CNS it was 24.1%; in the assay with SF-539 CNS it was 22.6%. The growth is 70.7% in the assay on UACC-257 melanoma and 33.4% in the assay on M14 melanoma.
Turning to `FC(F)(F)c1ccc(CNc2ccc(Cc3c[nH]c4ncc(Cl)cc34)cn2)cn1`, the growth with NCI-H23 lung is 23.7%; with NCI-H226 lung it was 9.04% (active); in the assay with NCI-H322M lung, 33.2%; with HOP-62 NSCLC, 23.1%; in the assay on NCI-H460 lung it was 44.5%; in the assay with HOP-92 NSCLC, 37.7%. Further, the growth in the assay on NCI-H522 lung is 9.44% (active); in the assay with A549/ATCC NSCLC it was 5.16% (active); in the assay with 786-0 renal, -49.3% (active); with COLO 205 colon, -72.4% (active); in the assay with DU-145 prostate, 61.2%; with K-562 leukemia, 12.4%. In addition, the growth in the assay on MALME-3M melanoma was 15.9%; in the assay on MDA-MB-231 breast, 24.5%; in the assay with RXF 393 renal it was -7.15% (active); in the assay on SF-268 CNS it was 27.7%; with SF-295 CNS, 13.6%; in the assay with SF-539 CNS, 19.3%. Further, the growth is 7.18% (active) in the assay with UACC-257 melanoma and 11.5% with M14 melanoma.
Take `c1ccc2c(c1)CCN(NCCN1CCCC1)C2`: the growth with NCI-H23 lung was 86.7%; in the assay on NCI-H226 lung it was 88.8%; with NCI-H322M lung, 98.2%; with HOP-62 NSCLC, 75.4%; in the assay on NCI-H460 lung it was 107%; in the assay with HOP-92 NSCLC, 80.4%. In addition, the growth is 91.3% in the assay on NCI-H522 lung; 85.5% in the assay on A549/ATCC NSCLC; 101% in the assay with 786-0 renal; 91.8% in the assay with COLO 205 colon; 110% in the assay on DU-145 prostate; 92.2% in the assay with K-562 leukemia. The growth is 101% in the assay on MALME-3M melanoma; 87% with MDA-MB-231 breast; 99.9% in the assay with RXF 393 renal; 96.6% in the assay on SF-268 CNS; 98% with SF-295 CNS; 97.7% in the assay with SF-539 CNS. For the same compound, the growth in the assay with M14 melanoma was 93%.
Consider `COc1cc2ncnc(Nc3cccc(Cl)c3F)c2cc1OC(=O)N1CCN(C)C[C@H]1C`, for which the growth in the assay on NCI-H23 lung is 92%; in the assay on NCI-H226 lung, 75.7%; in the assay with NCI-H322M lung, 10.5%; in the assay with HOP-62 NSCLC, 61.8%; in the assay with NCI-H460 lung, 90.2%; with HOP-92 NSCLC, 51.9%. Moreover, the growth was 16.2% in the assay with NCI-H522 lung; 40.8% in the assay on A549/ATCC NSCLC; 75.6% in the assay on 786-0 renal; 79.5% with COLO 205 colon; 65% in the assay on DU-145 prostate; 60.9% in the assay with K-562 leukemia. The growth in the assay with MALME-3M melanoma is 106%; with MDA-MB-231 breast, 78.7%; in the assay on RXF 393 renal it was 67.9%; in the assay on SF-268 CNS, 73.4%; with SF-295 CNS, 83.7%; in the assay with SF-539 CNS it was 84.1%. Also, the growth with UACC-257 melanoma is 68.8%; with M14 melanoma it was 84.9%.
`CC(C)c1cc(CNc2nc(Nc3cc(C4CC4)[nH]n3)cc(N3CCN(C)CC3)n2)on1`: the growth is -25% (active) with NCI-H23 lung; -3.34% (active) in the assay on NCI-H226 lung; -20.1% (active) in the assay with NCI-H322M lung; -23.5% (active) in the assay with HOP-62 NSCLC; -47.6% (active) in the assay on NCI-H460 lung; -10.9% (active) in the assay with HOP-92 NSCLC. Moreover, the growth with NCI-H522 lung is -34.7% (active); in the assay on A549/ATCC NSCLC, 3.1% (active); in the assay on 786-0 renal, 10.3%; with COLO 205 colon, -69.6% (active); in the assay on DU-145 prostate, -15.7% (active); with K-562 leukemia, 5.67% (active). The growth with MALME-3M melanoma is -42.9% (active); in the assay on MDA-MB-231 breast, 6.11% (active); in the assay with RXF 393 renal, -54.1% (active); in the assay on SF-268 CNS, -3.51% (active); with SF-295 CNS it was 6.84% (active); in the assay on SF-539 CNS, -61.8% (active). For the same compound, the growth in the assay with UACC-257 melanoma is -14.3% (active); in the assay on M14 melanoma, -37.5% (active).
For `CC(C)=CCc1cc2c(cc1O)C1=C(C(=O)C3=C(NCCS3(=O)=O)C1=O)C(C=C(C)C)O2` (configuration not stated), the growth in the assay on NCI-H23 lung is 25.7%; in the assay with NCI-H226 lung, 57.9%; in the assay on NCI-H322M lung, 11.4%; in the assay on HOP-62 NSCLC, 25.3%; in the assay with NCI-H460 lung, 17.7%; with HOP-92 NSCLC, 115%. Besides, the growth is -4.35% (active) in the assay on NCI-H522 lung; 65.8% in the assay on A549/ATCC NSCLC; 58.7% in the assay on 786-0 renal; 29.4% with COLO 205 colon; 41.2% in the assay on DU-145 prostate; 8.83% (active) with K-562 leukemia. The growth in the assay on MALME-3M melanoma is -42.9% (active); in the assay with MDA-MB-231 breast, 12.1%; in the assay on RXF 393 renal it was 57.2%; with SF-268 CNS, 0.726% (active); in the assay with SF-295 CNS, 91.7%; with SF-539 CNS, 20%. Besides, the growth in the assay with M14 melanoma was 3.7% (active).
For `COc1cc(OC)c(/C=C/S(=O)(=O)Cc2ccc(OC)c(NCC(=O)O)c2)c(OC)c1`, the growth is 31.9% in the assay with NCI-H23 lung; 61.1% with NCI-H226 lung; 47.1% in the assay with NCI-H322M lung; 12.6% in the assay on HOP-62 NSCLC; 1.56% (active) in the assay on NCI-H460 lung; 43.9% in the assay with HOP-92 NSCLC. Also, the growth was -18% (active) in the assay with NCI-H522 lung; 9.08% (active) in the assay on A549/ATCC NSCLC; 21.9% with 786-0 renal; -62.1% (active) in the assay with COLO 205 colon; 7.91% (active) with DU-145 prostate; 8.38% (active) in the assay with K-562 leukemia. Also, the growth was 54.6% in the assay on MALME-3M melanoma; 39.7% in the assay with MDA-MB-231 breast; 36.9% with RXF 393 renal; 30.3% with SF-268 CNS; 15.5% in the assay with SF-295 CNS; -17.1% (active) in the assay on SF-539 CNS. Moreover, the growth in the assay on UACC-257 melanoma was 48.7%; in the assay on M14 melanoma, 12.6%.
With `CN1CCN(Cc2ccc(NC(=O)c3[nH]ncc3Nc3ncnc4sc5c(c34)CCCC5)cc2)CC1`, the growth in the assay with NCI-H23 lung was -63.7% (active); with NCI-H226 lung it was -51.9% (active); with NCI-H322M lung it was -50.8% (active); with HOP-62 NSCLC, -72% (active); in the assay with NCI-H460 lung it was -62.2% (active); with HOP-92 NSCLC, -21.1% (active). The growth in the assay on NCI-H522 lung is -76.1% (active); with A549/ATCC NSCLC, -58.2% (active); with 786-0 renal, -92.2% (active); in the assay with COLO 205 colon it was -93% (active); in the assay on DU-145 prostate, -86.7% (active); in the assay with K-562 leukemia, -60.6% (active). For the same compound, the growth in the assay with MALME-3M melanoma is -75.4% (active); in the assay on MDA-MB-231 breast, -57.8% (active); with RXF 393 renal, -92.9% (active); in the assay on SF-268 CNS, -44.3% (active); with SF-295 CNS it was -87.9% (active); with SF-539 CNS it was -100% (active). In the assay on M14 melanoma, the growth is -95.2% (active).
